# High-throughput results (PubChem BioAssay)
# KB-V1 cytotox: KB-V1 MDR subline cytotoxicity | KB-V1 MDR cells viability, CellTiter-Glo, 72 h | 400,000 compounds, 3.4% hits | Potency, µM (doses to about 46.1 µM), actives largely listed as cytotoxic; also: nearly all actives have a fitted effect of over 60% in size
#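 Cells of the MDR subline KB-V1 are plated, dosed with compound at multiple concentrations, and incubated 72 h at 37 degrees C; CellTiter-Glo is then added and luminescence read after 10 min.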
# KB-3-1 cytotox: kills parental KB-3-1 adenocarcinoma cells; KB-3-1 viability, CellTiter-Glo ATP luminescence, 72 h; AID 1347075; Potency, µM (series often up to 46.1 µM), most hits filed as cytotoxic; 400,000 compounds, 1.4% hits; also: nearly all actives have a fitted effect of over 60% in size
#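 72 h, 37 °C compound treatment of KB-3-1 parental cells; CellTiter-Glo added, 10 min, luminescence read. Data corrected against DMSO-only plates and normalized before curve fitting.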
# SW480 rerep: DNA re-replication induction in SW480 cells | SW480 DNA re-replication, Hoechst DNA content imaging, 48 h | Potency, µM (highest dose often 46.1 µM), most hits filed as activators | 340,000 compounds, 1.8% hits | AID 624297; also: nearly all actives have a fitted effect of over 55% in size
#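 Treated cells incubate 48 hr (37 C, 5% CO2), are stained 40 min with Hoechst, and nuclear fluorescence is enumerated; a rise in nuclei with high DNA signal marks re-replication.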
# KCNH2 WT inh: KCNH2 (human, wildtype) channel inhibition; Q12809; U2OS, BacMam KCNH2, thallium flux FluxOr; hits give low values; activity change, % at 1.84 µM; 340,000 compounds, 0.37% hits; AID 720551;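 active = maximum activity change below -70%; inconclusive = maximum activity change between -70% and -50%; inactive = maximum activity change above -50%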
#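 U2OS cells transduced with wild-type KCNH2 virus are loaded with FluxOr dye for 45 min, and thallium flux is measured in kinetic reads before and after stimulation buffer. Rate constants are normalized to DMSO controls.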
# KCNH2 3.1 block: KCNH2 3.1 (human) potassium channel inhibition | 340,000 compounds, 0.95% hits | activity change, % (tested at about 1.8 µM) | U2OS KCNH2 3.1, thallium flux FluxOr; hits give low values;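 active = maximum activity change below -70%; inconclusive = maximum activity change from -70% to -50%; inactive = maximum activity change above -50%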;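 also: thallium influx rate constant from kinetic fluorescence after stimulation buffer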
#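 Thallium flux read-out: FluxOr dye with Red40 quencher in HBSS/HEPES, 45 min at RT. Rate constants from kinetic reads were normalized to positive and negative DMSO controls. Cells: U2OS virally expressing the 3.1 isoform.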
# MCF10A rerep: DNA re-replication induction in MCF 10a cells; MCF 10A DNA re-replication, Hoechst nuclear intensity, 48 h; Potency, µM (top dose mostly 46.1 µM), most hits filed as activators; 350,000 compounds, 2.9% hits; AID 624296; also: nearly all actives have a fitted effect of over 50% in size
# A number is an active result; - = inactive; ? = inconclusive; . = no result given; [ ] = remark or other dose. Rows were chosen to be rich in hits. Some 7.6% of all compounds tested hit in one or more screens of this group. Unless noted, calls follow the shape of the dose curve; as a rule, active = well fitted curve in the direction sought with a large enough effect; inconclusive = small, poorly fitted or top-dose-only effect, or another doubt; inactive = no such curve, though single readings can be large; an effect the other way counts as inactive or inconclusive.
SMILES,KB-V1 cytotox,KB-3-1 cytotox,SW480 rerep,KCNH2 WT inh,KCNH2 3.1 block,MCF10A rerep
Cc1cccc(NC(=S)N2CCC(NC(=O)C3CCCCC3)CC2)c1,?,-,-,-,-,-
O=C(Nc1ccccc1SCC1CSc2nc3ccccc3c(=O)n21)c1cccc(Cl)c1 (stereo unspecified),?,?,-,-,-84,-
CC1CCCN(C(=O)CN2CCC(c3nc4ccc(Cl)cc4[nH]3)CC2)C1 (stereo unspecified),?,-,-,-,-,-
Cc1cc(=O)oc2cc(O)ccc12,-,-,-,-,-,-
CC(=O)N1CC(C)Sc2ccc(S(=O)(=O)NCc3ccc(Cl)cc3)cc21 (stereo unspecified),-,23.1µM,?,-,-,-
Cc1ccc(S(=O)(=O)N(C)C)cc1NC(=O)COC(=O)COc1ccccc1[N+](=O)[O-],-,-,-,-,-,?
CCOC(=O)C(=O)NNc1cccc(C)c1C,-,-,-,-,-,8.2µM
c1ccc(Nc2nc(-c3ccccc3)ns2)cc1,-,-,-,-,-,-
O=S(=O)(Nc1ccc2c(c1)OCCO2)c1cccc2cccnc12,16µM,-,-,-,-,-
Oc1ccccc1C(=S)N1CCN(C(=S)c2ccccc2O)CC1,-,-,-,-,-,-
C(=N\NC1=Nc2cccc3cccc1c23)/c1ccccc1,-,-,-,-,-,?
CN(C)c1ccc(/C=C/C(=O)c2c(O)c3ccccc3oc2=O)cc1,-,-,?,-,-,-
COc1cc(C(=O)Nc2ccccc2NC(=O)c2cc(OC)c(OC)c(OC)c2)cc(OC)c1OC,-,-,-,-,-,-
CN1CCN(c2ccccc2NC(=O)c2ccc([N+](=O)[O-])o2)CC1,.,.,2.3µM,-,-,15µM
Cc1ccc(CNC(=O)C(=O)NCCC2CCCCN2S(=O)(=O)c2ccc(C)cc2)cc1 (stereo unspecified),3.7µM,-,?,-,-,?
O=C1CCCN1c1ccc(N2CCCC2=O)cc1,-,?,-,-,-,-
CNC(=O)C[C@@H](N)C(=O)N[C@@H](C(=O)N[C@@H]1C(=O)N2[C@@H]1SC(C)(C)[C@@H]2C(=O)O)c1ccc(O)cc1,.,.,-,.,.,-
CC(C)(C)NC(=O)C(c1ccc(O)cc1)N(C(=O)Cn1nnc(-c2ccc(F)cc2)n1)c1ccccc1F (stereo unspecified),-,?,-,-,-,-
Nc1ccc2nn(-c3cc([N+](=O)[O-])ccc3O)nc2c1,-,-,-,-,-,-
COc1cc(C(=O)NCC(c2cccs2)N(C)C)cc(Cl)c1OC(C)C (stereo unspecified),7.3µM,-,?,-,-,?
CCOC(=O)c1c(NC(=O)c2ccccc2Br)sc2c1CCc1ccccc1-2,13µM,-,16.4µM,-,-,?
CCc1c(C)sc(NC(=O)c2cc(-c3ccc(O)cc3)on2)c1C#N,-,-,15µM,-,-,12µM
Cc1cc(=O)n2c(C(=O)Nc3ccc(Br)cc3)c(C(=O)Nc3ccccc3)sc2n1,-,-,.,.,.,.
COc1cccc(NC(=O)c2cccc(C(=O)Nc3cccc(OC)c3)c2)c1,-,-,-[9.22 µM],-,-,?
Cc1ccc(/C=N/Nc2nc3ccccc3[nH]2)s1,15µM,-,?,-,-,?
CCOc1ccccc1CN(Cc1ccco1)S(=O)(=O)c1ccc(-n2cnnn2)c(OC)c1,?,?,8.2µM,-,-,?
COCCNc1nc2c(c(=O)n(C)c(=O)n2C)n1CCCc1ccccc1,16µM,-,.,-,-,.
O=C1CCCC2=C1C1(CCSC1)N=C(Nc1nc3ccccc3o1)N2 (stereo unspecified),-,-,.,.,.,.
N#CC(C#N)=C1C=CC=CN1/C(=C\c1ccco1)C(=O)c1ccc(-c2ccccc2)cc1,-,-,.,-,-85,3.3µM
